Targets with a hit are over-represented here; the source holds about 7,900 in all. About 0.6% of all pairs of compound and target were hits. Unmarked numbers belong to inactive results.
Key:
Assay in all cases: log2 fold change, soluble protein after heating vs DMSO (PISA); higher = thermal stabilisation; K562 cells, 10 uM, 30 min; active = over 0.2 and 3.5 SD of the protein, either way, in both replicates (recomputed)
[1] = compound: COC1=CC=C(C=C1)CN2C=CC3=C2C=C(C=C3)C(=O)NO
Method in brief: (§1)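 Values are thermal stability changes relative to control samples and are taken from duplicates. They are stated as log2 fold changes. Before quantification by TMTpro 16plex LC-MS/MS with equalised channel sums, K562 cells at 2×10^6 cells/mL were treated with 10 μM compound for 30 min, heated in aliquots for 3 min across 48°C-58°C, pooled, extracted in PBS with 0.5% NP-40 at 4°C, and centrifuged at 21,000xg for 90 min to give the soluble supernatant.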

filanesib = compound: CON(C)C(=O)N1N=C(c2cc(F)ccc2F)S[C@@]1(CCCN)c1ccccc1 [filanesib]
Method in brief: as §1

zotarolimus = compound: CO[C@H]1C[C@@H]2CC[C@@H](C)[C@@](O)(O2)C(=O)C(=O)N2CCCC[C@H]2C(=O)O[C@H]([C@H](C)C[C@@H]2CC[C@H](n3cnnn3)[C@H](OC)C2)CC(=O)[C@H](C)/C=C(\C)[C@@H](O)[C@@H](OC)C(=O)[C@H](C)C[C@H](C)/C=C/C=C/C=C/1C [zotarolimus]
Method in brief: as §1

idasanutlin = compound: COc1cc(C(=O)O)ccc1NC(=O)[C@@H]1N[C@@H](CC(C)(C)C)[C@](C#N)(c2ccc(Cl)cc2F)[C@H]1c1cccc(Cl)c1F [idasanutlin]
Method in brief: as §1

alisertib = compound: COc1cc(Nc2ncc3c(n2)-c2ccc(Cl)cc2C(c2c(F)cccc2OC)=NC3)ccc1C(=O)O [alisertib]
Method in brief: as §1

[2] = compound: COc1cc2nc(-c3cc(F)ccc3O)nc(N[C@@H]3CNC[C@H]3C(C)(C)O)c2cc1OC
Method in brief: as §1

gefitinib = compound: COc1cc2ncnc(Nc3ccc(F)c(Cl)c3)c2cc1OCCCN1CCOCC1 [gefitinib]
Method in brief: as §1

[3] = compound: COc1cccc2cc(-c3nc([C@H]4CC[C@H](C(=O)O)CC4)n4ncnc(N)c34)[nH]c12
Method in brief: as §1

lapatinib = compound: CS(=O)(=O)CCNCc1ccc(-c2ccc3ncnc(Nc4ccc(OCc5cccc(F)c5)c(Cl)c4)c3c2)o1 [lapatinib]
Method in brief: as §1

pictilisib = compound: CS(=O)(=O)N1CCN(Cc2cc3nc(-c4cccc5[nH]ncc45)nc(N4CCOCC4)c3s2)CC1 [pictilisib]
Method in brief: as §1

[4] = compound: CS(=O)(=O)c1ccc(-c2cnc(N)c(C(=O)Nc3ccccc3)n2)cc1
Method in brief: as §1

crizotinib = compound: C[C@@H](Oc1cc(-c2cnn(C3CCNCC3)c2)cnc1N)c1c(Cl)ccc(F)c1Cl [crizotinib]
Method in brief: as §1

[5] = compound: C[C@@H]1COCCN1C2=NC(=NC(=C2)C3(CC3)S(=O)(=O)C)C4=C5C=CNC5=CC=C4
Method in brief: as §1

[6] = compound: C[C@H](C1=CC=C(C=C1)C(=O)NC2=C3C=CNC3=NC=C2)N
Method in brief: as §1

duvelisib = compound: C[C@H](Nc1ncnc2nc[nH]c12)c1cc2cccc(Cl)c2c(=O)n1-c1ccccc1 [duvelisib]
Method in brief: as §1

gandotinib = compound: Cc1cc(Nc2cc(CN3CCOCC3)c3nc(C)c(Cc4ccc(Cl)cc4F)n3n2)n[nH]1 [gandotinib]
Method in brief: as §1

tozasertib = compound: Cc1cc(Nc2cc(N3CCN(C)CC3)nc(Sc3ccc(NC(=O)C4CC4)cc3)n2)n[nH]1 [tozasertib]
Method in brief: as §1

[7] = compound: Cc1cc(SCc2sc(-c3ccc(C(F)(F)F)cc3)nc2C)ccc1OCC(=O)O
Method in brief: as §1

doramapimod = compound: Cc1ccc(-n2nc(C(C)(C)C)cc2NC(=O)Nc2ccc(OCCN3CCOCC3)c3ccccc23)cc1 [doramapimod]
Method in brief: as §1

ispinesib = compound: Cc1ccc(C(=O)N(CCCN)[C@@H](c2nc3cc(Cl)ccc3c(=O)n2Cc2ccccc2)C(C)C)cc1 [ispinesib]
Method in brief: as §1

Chain of UniProt Q7L1V2 (Q7L1V2 whole entry, looked up): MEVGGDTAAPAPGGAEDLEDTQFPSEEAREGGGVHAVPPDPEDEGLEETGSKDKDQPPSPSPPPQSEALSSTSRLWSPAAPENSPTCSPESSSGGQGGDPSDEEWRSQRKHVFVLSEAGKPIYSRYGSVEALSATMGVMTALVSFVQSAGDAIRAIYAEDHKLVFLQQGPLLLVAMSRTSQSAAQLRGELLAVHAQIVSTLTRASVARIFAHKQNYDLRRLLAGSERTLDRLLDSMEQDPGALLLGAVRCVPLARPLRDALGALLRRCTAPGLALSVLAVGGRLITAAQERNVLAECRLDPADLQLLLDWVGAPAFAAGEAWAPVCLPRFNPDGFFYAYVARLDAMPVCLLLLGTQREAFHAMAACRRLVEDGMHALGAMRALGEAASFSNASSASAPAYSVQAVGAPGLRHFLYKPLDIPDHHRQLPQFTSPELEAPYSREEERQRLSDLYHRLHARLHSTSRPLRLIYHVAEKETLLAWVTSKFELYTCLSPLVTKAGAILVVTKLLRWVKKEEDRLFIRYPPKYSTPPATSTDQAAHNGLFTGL
Chain of UniProt Q13423 (Q13423 whole entry, looked up): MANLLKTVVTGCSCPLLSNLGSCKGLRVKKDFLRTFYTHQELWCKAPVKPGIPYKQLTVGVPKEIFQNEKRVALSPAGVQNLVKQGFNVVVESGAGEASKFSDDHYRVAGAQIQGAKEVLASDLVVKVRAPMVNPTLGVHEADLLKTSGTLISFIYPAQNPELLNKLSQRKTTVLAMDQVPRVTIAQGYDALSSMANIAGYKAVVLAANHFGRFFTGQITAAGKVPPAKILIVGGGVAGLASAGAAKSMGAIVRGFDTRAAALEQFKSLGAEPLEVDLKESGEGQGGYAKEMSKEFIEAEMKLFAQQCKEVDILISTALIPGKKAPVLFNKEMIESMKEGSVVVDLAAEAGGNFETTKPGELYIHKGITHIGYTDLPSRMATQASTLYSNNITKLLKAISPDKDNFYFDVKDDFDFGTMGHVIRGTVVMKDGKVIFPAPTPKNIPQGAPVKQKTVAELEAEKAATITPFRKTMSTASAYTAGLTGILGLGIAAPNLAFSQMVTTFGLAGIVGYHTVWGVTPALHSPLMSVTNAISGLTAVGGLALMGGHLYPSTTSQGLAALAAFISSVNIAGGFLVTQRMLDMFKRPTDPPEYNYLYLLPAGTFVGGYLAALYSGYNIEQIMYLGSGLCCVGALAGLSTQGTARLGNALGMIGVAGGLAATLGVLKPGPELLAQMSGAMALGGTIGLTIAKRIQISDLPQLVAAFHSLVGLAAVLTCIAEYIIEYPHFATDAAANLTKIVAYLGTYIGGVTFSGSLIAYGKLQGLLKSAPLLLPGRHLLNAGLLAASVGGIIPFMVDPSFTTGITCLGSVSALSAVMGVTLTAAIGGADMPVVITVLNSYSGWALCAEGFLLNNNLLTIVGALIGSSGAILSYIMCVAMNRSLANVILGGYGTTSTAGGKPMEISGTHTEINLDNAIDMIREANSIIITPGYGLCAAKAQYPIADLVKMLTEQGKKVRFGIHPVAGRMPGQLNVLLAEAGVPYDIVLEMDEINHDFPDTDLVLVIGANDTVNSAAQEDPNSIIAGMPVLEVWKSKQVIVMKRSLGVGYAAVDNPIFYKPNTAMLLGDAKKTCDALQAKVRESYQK
Chain of UniProt P49116 (P49116 whole entry, looked up): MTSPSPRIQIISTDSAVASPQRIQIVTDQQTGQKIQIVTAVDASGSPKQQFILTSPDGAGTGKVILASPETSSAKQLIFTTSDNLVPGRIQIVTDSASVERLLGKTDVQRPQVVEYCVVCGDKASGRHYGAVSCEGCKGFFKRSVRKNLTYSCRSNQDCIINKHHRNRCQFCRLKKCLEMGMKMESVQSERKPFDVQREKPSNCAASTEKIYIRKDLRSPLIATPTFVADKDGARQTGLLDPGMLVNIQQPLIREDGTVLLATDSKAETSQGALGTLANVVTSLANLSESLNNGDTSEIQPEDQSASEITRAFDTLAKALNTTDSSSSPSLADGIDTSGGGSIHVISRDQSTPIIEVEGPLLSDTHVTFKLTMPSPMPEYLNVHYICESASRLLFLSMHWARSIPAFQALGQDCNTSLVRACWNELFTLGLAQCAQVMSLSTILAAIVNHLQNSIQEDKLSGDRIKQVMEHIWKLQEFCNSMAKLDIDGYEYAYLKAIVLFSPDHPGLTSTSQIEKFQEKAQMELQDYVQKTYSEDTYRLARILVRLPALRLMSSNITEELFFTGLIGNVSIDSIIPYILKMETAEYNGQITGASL
Chain of UniProt P68402 (P68402 whole entry, looked up): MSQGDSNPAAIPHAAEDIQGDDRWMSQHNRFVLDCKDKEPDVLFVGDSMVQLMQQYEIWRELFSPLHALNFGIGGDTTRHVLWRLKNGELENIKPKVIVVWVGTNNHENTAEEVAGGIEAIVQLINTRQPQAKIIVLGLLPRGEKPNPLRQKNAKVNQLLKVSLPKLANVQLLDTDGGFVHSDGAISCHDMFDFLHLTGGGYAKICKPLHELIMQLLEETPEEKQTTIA
Chain of UniProt Q9BRA0 (Q9BRA0 whole entry, looked up): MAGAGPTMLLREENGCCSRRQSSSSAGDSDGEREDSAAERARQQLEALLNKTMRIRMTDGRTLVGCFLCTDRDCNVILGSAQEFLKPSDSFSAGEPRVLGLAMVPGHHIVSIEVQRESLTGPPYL
Chain of UniProt Q96MF7 (Q96MF7 whole entry, looked up): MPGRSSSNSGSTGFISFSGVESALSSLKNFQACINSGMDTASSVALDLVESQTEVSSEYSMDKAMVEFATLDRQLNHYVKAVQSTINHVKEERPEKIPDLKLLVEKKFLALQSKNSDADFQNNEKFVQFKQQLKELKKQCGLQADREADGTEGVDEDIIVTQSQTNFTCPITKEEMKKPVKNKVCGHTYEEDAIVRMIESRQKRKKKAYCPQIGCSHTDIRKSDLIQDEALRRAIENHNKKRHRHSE
Chain of UniProt Q9BW27 (Q9BW27 whole entry, looked up): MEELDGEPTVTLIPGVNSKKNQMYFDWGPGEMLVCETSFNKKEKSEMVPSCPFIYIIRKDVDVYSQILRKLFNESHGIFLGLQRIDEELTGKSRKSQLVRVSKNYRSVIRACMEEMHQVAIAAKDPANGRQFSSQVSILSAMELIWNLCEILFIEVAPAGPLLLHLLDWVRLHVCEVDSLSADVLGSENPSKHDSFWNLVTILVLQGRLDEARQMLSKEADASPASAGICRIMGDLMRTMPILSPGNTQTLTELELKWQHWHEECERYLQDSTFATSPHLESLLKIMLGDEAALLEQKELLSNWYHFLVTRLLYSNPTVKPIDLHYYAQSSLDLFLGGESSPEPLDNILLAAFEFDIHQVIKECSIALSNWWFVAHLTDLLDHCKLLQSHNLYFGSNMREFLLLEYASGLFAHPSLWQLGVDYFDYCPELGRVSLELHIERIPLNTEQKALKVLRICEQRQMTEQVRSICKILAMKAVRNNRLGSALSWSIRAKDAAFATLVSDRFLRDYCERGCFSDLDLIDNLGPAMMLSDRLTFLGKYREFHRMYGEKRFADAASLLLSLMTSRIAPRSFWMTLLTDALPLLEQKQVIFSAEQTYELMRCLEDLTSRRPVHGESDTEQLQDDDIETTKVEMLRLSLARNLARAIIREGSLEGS

Row | Target | log2 fold change [1] | log2 fold change (filanesib) | log2 fold change (zotarolimus) | log2 fold change (idasanutlin) | log2 fold change (alisertib) | log2 fold change [2] | log2 fold change (gefitinib) | log2 fold change [3] | log2 fold change (lapatinib) | log2 fold change (pictilisib) | log2 fold change [4] | log2 fold change (crizotinib) | log2 fold change [5] | log2 fold change [6] | log2 fold change (duvelisib) | log2 fold change (gandotinib) | log2 fold change (tozasertib) | log2 fold change [7] | log2 fold change (doramapimod) | log2 fold change (ispinesib)
1 | PAFAH1B2 (UniProt P68402) | 0.044 | -0.074 | 0.007 | 0.082 | 0.02 | -0.071 | 0.086 | 0.033 | 0.029 | -0.28 | 0.016 | -0.017 | -0.13 | -0.054 | 0.086 | 0.16 | -0.072 | -0.066 | 0.022 | -0.002
2 | NNT (UniProt Q13423) | -0.008 | -0.08 | 0.015 | -0.076 | -0.041 | 0.037 | 0.016 | 0.031 | -0.031 | -0.01 | 0.031 | 0.032 | 0.047 | -0.06 | 0.025 | -0.246 (active) | 0.015 | -0.006 | -0.023 | 0.02
3 | NR2C2 isoform 2 (UniProt P49116) | 0.026 | 0.019 | 0.055 | 0.041 | -0.173 | 0.028 | -0.052 | 0.084 | -0.004 | 0.019 | 0.016 | 0.063 | 0.054 | -0.076 | 0.066 | -0.047 | 0.081 | 0.022 | 0.011 | 0.009
4 | NA, A0A096LPI6 | 0.008 | -0.044 | 0.019 | -0.014 | -0.034 | -0.123 | 0.018 | 0.074 | 0.029 | -0.02 | -0.014 | 0.079 | 0.03 | -0.015 | 0.018 | 0.04 | -0.034 | -0.051 | -0.038 | 0.047
5 | NAA38 isoform 2 (UniProt Q9BRA0) | 0.033 | -0.014 | 0.001 | -0.045 | 0.044 | -0.005 | 0.02 | 0.052 | 0.062 | 0.023 | 0.012 | -0.052 | 0.099 | 0.018 | 0.124 | -0.004 | -0.013 | 0.015 | -0.02 | -0.064
6 | NUP85 (UniProt Q9BW27) | 0.01 | -0.009 | -0.022 | 0.016 | -0.061 | -0.038 | 0.025 | 0.043 | -0.042 | 0.049 | 0.022 | -0.007 | 0.049 | -0.088 | 0.033 | -0.107 | 0.048 | 0.026 | -0.021 | 0.015
7 | NSMCE2 (UniProt Q96MF7) | -0.029 | 0.045 | 0.018 | 0.027 | -0.076 | 0.018 | -0.009 | -0.018 | 0.023 | -0.233 (active) | 0.001 | 0.051 | -0.038 | -0.024 | -0.011 | -0.131 | 0.043 | -0.042 | 0.004 | 0.044
8 | MON1B (UniProt Q7L1V2) | -0.012 | 0.029 | -0.008 | -0.056 | -0.136 | 0.065 | -0.012 | 0.037 | 0.055 | 0.029 | 0.006 | -0.342 (active) | 0.069 | -0.001 | -0.02 | -0.106 | -0.018 | 0.005 | 0.022 | -0.102
